The list is not random: actives were taken first. Their share in the collection is about 2.2%.
Ba/F3 V617F tox: loss of viability in JAK2V617F-driven Ba/F3 cells; inhibition, % at 5.6 µM; Ba/F3 EpoR-JAK2V617F viability, ATP luminescence; AID 1446; hit rate 1.1% among 220,000;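 active means inhibition above the campaign mean plus 3 SD over all tested compounds, cut at about 24% in these data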;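 further: cytokine-independent growth of Ba/F3 cells driven by EpoR plus mutant JAK2; 0% = DMSO-treated cells and 100% = JAK inhibitor I control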
KLF5 inh: kruppel-like factor 5 inhibition; DLD-1 KLF5 promoter-luciferase reporter, luminescence; inhibition, % at 5 µM; hit rate 0.23% among 290,000; AID 1700;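 active means inhibition above a per-plate limit of that plate's mean compound inhibition plus 3 SD, cut at about 60% in these data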;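 further: 0% = DMSO wells and 100% = LY294002 at 200 µM; higher means less KLF5 promoter-driven luciferase light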
BaF3 parental: parental Ba/F3 viability inhibition as JAK2V617F counter-screen; AID 1486; hit rate 1.1% among 220,000; CellTiter-Glo ATP luminescence; inhibition, % at 5.6 µM;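 active means inhibition above a per-campaign cutoff, the mean inhibition of all tested compounds plus 3 SD, cut at about 27% in these data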;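 further: 0% = DMSO wells and 100% = JAK Inhibitor I control wells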
APP transl inh: APP translation inhibition; SH-SY5Y APP 5'UTR-luciferase reporter, luminescence; inhibition, % at 2 µM; hit rate 0.82% among 190,000;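 active means inhibition above a set limit, derived from the sample mean plus 3 SD, cut at about 45% in these data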
IEC-6 cytotox: IEC-6 cytotoxicity, counter-screen for KLF5 inhibitors. luminescence viability. inhibition, % at 5 µM. hit rate 0.78% among 290,000. AID 1825;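 further: 0% = plate median of test compound wells and 100% = cytotoxic reference compound wells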
aSyn 5UTR inh: MLPCN primary screen, SNCA 5' untranslated region; alpha-synuclein 5'UTR reporter, inhibitor activity; hit rate 0.82% among 300,000; inhibition, % (tested at 7.5 µM); in the data active means inhibition above about 60%;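 further: H4 neuroglioblastoma cells stably carrying SNCA 5'UTR luciferase fusion; 0% = DMSO wells and 100% = positive control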
IEC-6 tox confirm: IEC-6 cytotoxicity, confirmation assay. shares compounds with IEC-6 cytotox. IEC-6 rat intestinal epithelial viability, luminescence. inhibition, % at 5 µM. hit rate 63% among 1,900;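 further: 0% = vehicle and 100% = reference cytotoxic drug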
Active calls of the source: *; . = no result given. Unless noted, no stated cut-off is given here; in the data, active means inhibition above about 22%; inactive means the rest.

SMILES	Ba/F3 V617F tox	KLF5 inh	BaF3 parental	APP transl inh	IEC-6 cytotox	aSyn 5UTR inh	IEC-6 tox confirm
CCc1ccc(C2=Nn3c(nnc3-c3cccs3)SC2)cc1	-2	9	4	-1	52*	12	35*
O=C(C[n+]1cc(-c2ccccc2)n2c1CCC2)N1c2ccccc2Sc2ccccc21	0	5	6	0	-4	8	.
Cn1c(=O)c2c(nc(NCC3CCCC(CN)C3)n2Cc2ccc(Cl)cc2Cl)n(C)c1=O (centres undefined)	.	-40	.	.	60*	-84	39*
Oc1ccc(Br)cc1CNc1cccc2cccnc12	.	5	.	.	44*	12	0
O=C(Nc1ccc(N2CCN(C(=O)c3ccccc3)CC2)cc1)c1ccc2c(c1)OCO2	72*	59	70*	-2	26*	36	22
COc1ccc(-n2nnnc2SCC(=O)N2CCN(C(=O)c3ccco3)CC2)cc1OC	-1	-4	5	6	-6	16	.
CC(C)(C)c1ccc(/C=C(\c2nc3ccccc3[nH]2)S(=O)(=O)c2ccccc2)cc1	.	.	.	.	.	-78	.
Cc1[nH]c2ccccc2c1/C=N/n1cnnc1	-1	-5	4	-5	4	9	.
CCCCn1c(N)c(N(CCOC)C(=O)COC(=O)C(C)Oc2ccc(Cl)cc2)c(=O)[nH]c1=O (centres undefined)	.	.	.	.	.	-3	.
Cc1cc(NC(=O)CSc2nnc(CNC(=O)c3c(F)cccc3F)o2)no1	.	-25	.	.	0	-15	.
CSc1nc(-c2ccc(N(C)C)cc2)c(C#N)c(=O)n1C	-2	-44	1	-24	2	-72	.
O=C(N/N=C/c1c[nH]c2ccccc12)c1[nH]c2ccc(Br)cc2c1-c1ccccc1	76*	44	68*	92*	82*	-26	63*
CCn1c(O)c(N=NC(=O)CNC(=O)c2ccccc2F)c2ccccc21	.	8	.	.	-2	-12	.
O=C(NCc1cccnc1)c1ccc(NC(=O)c2cccc([N+](=O)[O-])c2)cc1	21	-11	0	10	75*	4	8
COc1cc2[nH]c(=S)nc(NCc3cccc(Cl)c3)c2cc1OC	.	-8	.	.	27*	-18	8
Cn1c2ccccc2c(=O)c2ccc(C#Cc3ccc(N)cc3)cc21	.	-44	.	.	36*	-26	33*
COc1ccc(COC(=O)c2cccc(S(=O)(=O)N3CCCC3)c2)cc1F	.	-20	.	.	-1	18	.
Nc1ccc2nc[nH]c2c1	1	-10	0	12	5	25	.
Cc1onc(-c2ccccc2Cl)c1C(=O)NC(=S)Nc1ccc(C(C)C)cc1	58*	-4	63*	.	22*	6	-10
COc1ccc(-c2nn(-c3ccccc3)cc2/C=N/n2cnnc2)cc1OC	-2	4	3	-1	0	10	.
Cc1cccc(C)c1OCC(=O)NNC(=S)NC(=O)C1CC1	.	32	.	.	29*	7	2
Nc1ccccc1C(=O)NNC1=C(C(=O)C(F)(F)F)CCC1	-1	-29	3	.	34*	-278	5
CCCCc1nc2cc(C(=O)N3CCN(c4nc(C)cnc4C)CC3)ccc2o1	.	-104	.	.	1	-25	.
C=C(c1ccccc1Cl)[n+]1ccccc1	.	-17	.	.	0	-6	.
CCS(=O)(=O)N1Cc2ccccc2CC1C(=O)Nc1cccc(S(=O)(=O)N(C)C)c1 (centres undefined)	.	-54	.	.	0	3	.
SMILES	Ba/F3 V617F tox	KLF5 inh	BaF3 parental	APP transl inh	IEC-6 cytotox	aSyn 5UTR inh	IEC-6 tox confirm
COC(=O)Nc1nc(-c2ccccc2)c(C(=O)c2ccccc2)s1	80*	53	78*	95*	84*	100*	56*
O=C(OC1CCCCC1)c1ccc(NC(=O)c2ccco2)cc1	-1	-87	4	-51	32*	-45	23*
CCCCC(=O)NC(c1ccccc1)c1ccc2cccnc2c1O (centres undefined)	.	96*	.	.	24*	68*	54*
CCC[C@@H](CN[C@@H](CNC)C(C)C)NCCCCc1ccccc1	.	-7	.	.	44*	-14	66*
COc1ccc(-c2n[nH]c3c2CN(C(=O)c2ccc(OC)c(OC)c2)CC3)cc1	.	29	.	.	40*	24	22
CC(=O)Nc1ccc(/C(C)=N\NC(=O)c2ccc(-c3ccccc3)cc2)cc1	88*	-56	82*	0	26*	96*	-6
COc1ccc(OC)c(Nc2c3ccccc3nc3ccccc23)c1	.	11	.	.	46*	-26	13

Assay outcomes: PubChem, several laboratories
